Sampled rows, rich in hits. Any-hit rate of the full collection: about 15%.
Gal4-VP16 FLuc: VP16 counterscreen qHTS for inhibitors of ROR gamma transcriptional activity | Drosophila S2 Gal4-VP16 UAS-luciferase, luminescence, 20 h | Potency, µM (series often up to 53.6 µM), without a hit: top-dose activity, negative = inhibition, most hits filed as inhibitors | 310,000 tested, 3.5% active;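 also: Gal4-VP16 expression switched on by copper sulfate through the metallothionein promoter; nearly all actives have a fitted effect of over 50% in size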
TDP1 cell CPT: qHTS for Inhibitors of human tyrosyl-DNA phosphodiesterase 1 (TDP1): qHTS in cells in presence of CPT. Potency, µM (doses to about 46.2 µM), for the others: top-dose activity change, negative = growth inhibition, most hits filed as inhibitors. 420,000 tested, 12% active. chicken DT40 Tdp1-/-;hTDP1 cells + 20 nM CPT, ATP luminescence, 48 h; also: nearly all actives have a fitted effect of over 55% in size
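Chicken DT40 Tdp1-/- cells stably complemented with human TDP1 were seeded at 400 cells/well in medium containing 20 nM camptothecin, exposed to pin-transferred compounds, and grown at 37 °C for at least 48 hr. Viability was read as ATP luminescence.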
TDP1 cell noCPT: qHTS for Inhibitors of human tyrosyl-DNA phosphodiesterase 1 (TDP1): qHTS in cells in absence of CPT | DT40 Tdp1-/- hTDP1 cells, no CPT, ATP luminescence, 48 h | Potency, µM (titrated, usually from 46.2 µM), for the others: at the highest dose activity change, negative = growth inhibition, most hits filed as inhibitors | 420,000 tested, 15% active; also: nearly all actives have a fitted effect of over 55% in size
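Chicken DT40 Tdp1-/- cells complemented with human TDP1, screened without camptothecin (DMSO vehicle only), 400 cells/well. Compounds pin-transferred, cells incubated at 37 °C for at least 48 hr. Growth read as ATP-dependent luminescence (CellTiter-Glo, 30 min at RT).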
RORg inh: qHTS for inhibitors of ROR gamma transcriptional activity. 310,000 tested, 5.4% active. Drosophila S2 Gal4-RORgamma UAS-luciferase reporter, 20 h. Nuclear receptor ROR-gamma (Mus musculus), P51450. AID 2551, 2010. Potency, µM (highest dose often 53.6 µM), for the others: at the top dose activity change, negative = inhibition, usual class: inhibitors; also: nearly all actives have a fitted effect of over 60% in size
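Stably transfected Drosophila Schneider cells are the test system, with ROR gamma fused to Gal4 and luciferase under UAS control; luminescence is read after 20 hr of 700 uM copper sulfate induction at ambient temperature.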
12-LOX inh: Primary qHTS assay for inhibitors of human arachidonate 12S-lipoxygenase (ALOX12): Round 2. Polyunsaturated fatty acid lipoxygenase ALOX12 (Homo sapiens), P18054. AID 1671190, 2021. 580,000 tested, 1.1% active. Potency, µM (titrated, usually from 108 µM), inactives show at the top dose activity change, negative = inhibition, actives largely listed as inhibitors. purified 12hLO, xylenol orange hydroperoxide absorbance
Target sequence (P18054 whole entry, looked up): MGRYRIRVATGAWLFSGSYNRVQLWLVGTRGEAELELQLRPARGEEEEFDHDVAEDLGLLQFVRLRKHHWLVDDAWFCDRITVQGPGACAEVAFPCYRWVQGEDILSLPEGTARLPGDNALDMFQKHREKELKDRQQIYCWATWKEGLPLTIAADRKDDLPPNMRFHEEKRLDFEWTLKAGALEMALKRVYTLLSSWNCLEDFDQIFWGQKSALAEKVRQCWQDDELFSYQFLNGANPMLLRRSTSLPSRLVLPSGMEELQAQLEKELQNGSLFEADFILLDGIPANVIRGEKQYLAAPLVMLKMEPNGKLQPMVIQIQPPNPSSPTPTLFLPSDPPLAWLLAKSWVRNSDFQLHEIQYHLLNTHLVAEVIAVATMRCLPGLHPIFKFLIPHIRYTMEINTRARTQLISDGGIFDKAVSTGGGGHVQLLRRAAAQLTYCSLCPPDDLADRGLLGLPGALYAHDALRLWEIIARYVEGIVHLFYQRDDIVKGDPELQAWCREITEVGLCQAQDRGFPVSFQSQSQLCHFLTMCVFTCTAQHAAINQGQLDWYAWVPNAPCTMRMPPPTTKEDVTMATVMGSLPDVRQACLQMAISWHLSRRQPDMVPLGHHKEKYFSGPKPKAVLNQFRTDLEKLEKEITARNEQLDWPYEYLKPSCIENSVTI
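Hydroperoxide product was detected by ferrous iron/xylenol orange as the 573 to 405 nm absorbance ratio. Arachidonic acid at 40 uM (final) was turned over for 30 min at room temperature by 150 nM human 12hLO, pH 7.0 Hepes buffer, after 15 min compound preincubation.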
ELG1 repair inh: qHTS screen for small molecules that inhibit ELG1-dependent DNA repair in human embryonic kidney (HEK293T) cells expressing luciferase-tagged ELG1; HEK293T ELG1-luciferase reporter, luminescence, 16 h; DNA damage induced by 5-fluorouridine; Potency, µM (titrated, usually from 46.1 µM), inactives show at the highest dose activity change, negative = inhibition, actives largely listed as inhibitors; 330,000 tested, 2.3% active; AID 504467, 2011; also: nearly all actives have a fitted effect of over 55% in size
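Quantitative HTS, concentration-response format. 2,000 cells/well co-treated with 5-fluorouridine and compound, 16 hr in 5% CO2 at 37 °C; ONE-Glo luminescence read after 30 min.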
* marks the source's active call; other numbers are inactive results; ? = inconclusive; · = not tested or not shown; ! = not active in a repeat; [ ] = another dose, or the depositor's remark. Calls follow the shape of the dose curve; as a rule, active = well fitted curve in the direction sought with a large enough effect; inconclusive = small, poorly fitted or top-dose-only effect, or another doubt; inactive = no such curve, though single readings can be large; an effect the other way counts as inactive or inconclusive. % is scaled to controls: 0 for no effect and ±100 for the full control effect; potency is read from the fitted curve at half-maximal effect.

SMILES | Gal4-VP16 FLuc | TDP1 cell CPT | TDP1 cell noCPT | RORg inh | 12-LOX inh | ELG1 repair inh
CCOc1ccc(NS(=O)(=O)c2ccc(NC(=O)c3cccnc3)c(OC)c2)cc1 | -6% | -10% | -20% | 16% | -6% | 2%
O=S(=O)(c1ccc(NC(=S)NCc2ccco2)cc1)N1CCCC1 | -9% | 11% | -20% | -8% | -20% | 0%
COc1cccc(C(=O)N2CCC(c3nc4ccccc4s3)CC2)c1 | · | ? | ? | · | -7% | ·
COc1ccccc1CNC(=O)c1cccc(S(=O)(=O)N2CCc3ccccc3C2)c1 | · | · | · | · | 0% | ·
COc1ccccc1N1CCN(c2nc(CNC(=O)c3ccccc3F)nc3ccccc23)CC1 | · | ? | 8.2µM* | · | 4% | ·
FC(F)(F)c1ccccc1-c1cncnc1NCc1ccccc1 | 0% | -14% | -13% | 0% | ? | ·
CCC(C)NC(=O)Cn1c(=O)n(C)c(=O)c2sc(N3CCCC3)nc21 (stereo not drawn) | · | · | · | · | -19% | ·
CCNC(=O)CC12CC3CC(C1)CC(CC(=O)NCC)(C3)C2 | · | · | · | · | -41% | ·
COc1ccc(CNC(=O)c2csc(NCc3ccccc3)n2)cc1 | · | · | · | · | 30% | ·
O=C1C(c2ccc(F)cc2)N(Cc2ccccc2Cl)C(=O)CN1C1CCCCC1 (stereo not drawn) | · | 23µM* | 21µM* | · | -14% | ·
COC(=O)CCC(=O)N[C@H]1CO[C@H]2[C@@H]1OC[C@H]2OCc1ccccc1 | · | · | · | · | 20%[176 µM] | ·
CCOc1ccccc1NC(=S)N1CCN(c2nc(-c3cccc(OC)c3)cs2)CC1 | 7.9µM* | -17% | ? | 4µM* | -27% | ?
S=C(NCc1cccs1)Nc1cccc2ccccc12 | ? | 6% | -18% | 3.5µM* | ? | 2%
COc1ccc(-c2cc(C(=O)NCC(c3ccco3)N(C)C)c3ccccc3n2)cc1OC (stereo not drawn) | · | 23µM* | 15µM* | · | ? | ?
O=C(CSc1ncnc2ccccc12)c1ccco1 | ? | ? | 21µM* | ? | · | ?
Cc1ccc(C)c(N2CCN(CC3CCCCC3)CC2)c1 | -19% | ? | ? | -36% | 4.5µM* | -8%
COc1ccc(-n2nc([N+](=O)[O-])c(=NC3CCN(Cc4ccccc4)CC3)n2O)cc1 | -20% | 16µM* | 15µM* | -1% | -19% | -14%
COc1ccc(C(=O)N/N=C/c2ccc(OC)c(COc3ccc(F)cc3)c2)cc1 | -10% | ? | ? | -20% | -18% | 15µM*
O=C(c1ccccc1F)N1CCC2(CC1)COc1ccccc1CN2 | · | · | · | · | 28%[176 µM] | ·
CCc1c(-c2ccc(Br)cc2)ncn1Cc1cccc(-c2ccccc2)c1 | · | 7.3µM* | 5.2µM* | · | ? | ·
COCCn1cnnc1C(C)Nc1nc(-c2cccnc2)nc2c1CNC2 (stereo not drawn) | · | · | · | · | 68% | ·
COc1cc(N=c2ssnc2Cl)cc(OC)c1 | 7.1µM* | 10µM* | 13µM* | 4µM* | ? | -24%
CC1CCN(c2nnc(-c3cccs3)c3ccccc23)CC1 | ? | 26µM* | ? | ? | ? | 9%
CCOC(=O)c1ccc(NC(=O)Cc2coc3cc(C)cc(C)c23)cc1 | · | ? | 18µM* | · | -15% | ·
Cc1cc(C)nc(Nc2nc(-c3ccccc3)cs2)n1 | ? | -10% | ? | 4.5µM* | 5% | ?
SMILES | Gal4-VP16 FLuc | TDP1 cell CPT | TDP1 cell noCPT | RORg inh | 12-LOX inh | ELG1 repair inh
Cc1ccc(NC(=O)C(c2ccccc2)N2CCN(C(=O)C3CC3)CC2)cc1Cl (stereo not drawn) | · | · | · | · | 16% | ·
Fc1ccc(CN(Cc2ccccc2)C(c2cccs2)c2nnnn2C2CCCCC2)cc1 (stereo not drawn) | ? | ? | 16µM* | ? | 0% | -5%
O=C(NC1CCCCCCC1)c1cc(C(F)(F)F)cc(C(F)(F)F)c1 | · | · | · | · | 1% | ·
CCN(CC)c1ccc(NC(=O)c2sc3nc4c(cc3c2N)CN(C)CC4)cc1 | · | ? | 16µM* | · | ? | ·
O=C(Cn1nc(Cl)nc1Cl)c1ccccc1 | -4% | ? | 15µM* | -1% | 21% | 25%
Cc1ccc2[nH]c3c(=O)n(CC(=O)NCCCN4CCN(c5ccc(F)cc5)CC4)ncc3c2c1 | -13% | ? | 16µM*! | -4% | ? | 0%
Cc1ccc(C(=O)n2nc(-c3ccc(C)cc3)nc2N)cc1 | · | · | · | · | -7% | ·
C=CC[n+]1c(-c2ccc(OCC)cc2)csc1NNC(=O)Nc1ccccc1 | ? | 7.3µM* | 5.8µM* | 16µM* | -6% | ?
CC(C)c1cccc(NC(=O)c2cccc(CS(C)=O)c2)c1 (stereo not drawn) | · | · | · | · | 16% | ·
COCc1ccc(C(=O)OCc2cc3ccccc3o2)cc1 | · | · | · | · | -4% | ·
O=C(Nc1nc(-c2ccncc2)cs1)C1c2ccccc2Oc2ccccc21 | ? | 21µM* | 13µM* | 2% | -22% | 3%
O=C(O)c1cccc(S(=O)(=O)Nc2ccc(Cc3ccncc3)cc2)c1 | · | -14% | 24% | · | -1% | 14%
COc1ccc(C(=O)NC(C)c2nnc(SCc3ccc(Cl)c(Cl)c3)n2C)cc1 (stereo not drawn) | -9% | -24% | -21% | 15% | 4µM* | -12%

Screening results: PubChem, National Center for Advancing Translational Sciences (NCATS)
